Measurements as given in the supplement of paper PMC11732987, “Enantioselective OTUD7B fragment discovery through chemoproteomics screening and high-throughput optimisation” (Communications Chemistry, 2025).

Target: COPS5 (UniProt Q92905)
Assay: log2 ratio of Biotin-Ahx-Ub-VS probe labelling (fragment/DMSO); higher = less target engagement (more negative = stronger competition), active = hit call of the paper (q ≤ 0.05, log2 ratio ≤ -1)
Conditions: compound concentration: 200 uM; treatment time: 3 h
Description: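 Competitive ABPP in HEK293T cell lysate. Lysates were treated with each chloroacetamide fragment at 200 µM for 3 h, then with Biotin-Ahx-Ub-VS (0.5 µM, 1 h), NeutrAvidin-enriched and analysed by diaPASEF LC-MS/MS. Protein LFQ was median-normalised; average log2 ratio is fragment/DMSO from an unpaired t-test (n=3 treated, n=44 DMSO). Hits: q ≤ 0.05, log2 ratio ≤ -1, unique peptides ≥ 2.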

Sequence of COPS5 (Q92905 whole entry, looked up, the tested form may be a part): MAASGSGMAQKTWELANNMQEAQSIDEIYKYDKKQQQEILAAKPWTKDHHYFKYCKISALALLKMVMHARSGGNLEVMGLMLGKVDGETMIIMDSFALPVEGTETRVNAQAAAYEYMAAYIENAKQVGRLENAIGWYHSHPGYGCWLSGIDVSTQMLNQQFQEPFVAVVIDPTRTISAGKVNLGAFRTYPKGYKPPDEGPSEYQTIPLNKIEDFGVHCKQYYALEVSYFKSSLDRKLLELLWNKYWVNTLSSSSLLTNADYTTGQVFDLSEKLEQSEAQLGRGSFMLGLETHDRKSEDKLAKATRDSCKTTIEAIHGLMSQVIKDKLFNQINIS

log2 ratio of Biotin-Ahx-Ub-VS probe labelling, inactive:
COc1ccc(-c2csc(NC(=O)CCl)n2)cc1 0.189
O=C(CCl)N1CCC(=C(F)CO)C1 -0.253
CN(C(=O)CCl)c1nc2ccccc2s1 -0.0311
CCC(NC(=O)CCl)c1ccc(Cl)cc1 (stereo not given) 0.193
Cc1ccc(C)c(Oc2ccc(CNC(=O)CCl)cn2)c1.Cl -0.0158
Cc1cccn2cc(CCNC(=O)CCl)nc12.Cl -0.284
O=C(CCl)N(C1CCCC1)C1CCS(=O)(=O)C1 (stereo not given) -0.0682
CCCn1nccc1NC(=O)CCl -0.308
O=C(CCl)Nc1ccc2c(c1)OC(F)(F)O2 -0.156
O=C(CCl)NCc1noc(C2CC2)n1 0.133
Cl.O=C(CCl)NCc1cc2c(nc1O)CCCC2 -0.023
O=C(CCl)N1CCN(C(=O)N2CCCCC2)CC1 -0.16
O=C(CCl)NCCc1ccc(F)cc1 0.0919
Cc1c(C#N)c(NC(=O)CCl)n(Cc2ccco2)c1C -0.146
O=C(CCl)N1CCOCC1C1CC1 (stereo not given) 0.143
Cc1nc(CNC(=O)CCl)c2ccccn12.Cl -0.109
O=C(CCl)NC1CCC(C(F)(F)F)CC1 (stereo not given) -0.114
O=C(CCl)N1CCc2sccc2C1 -0.455
Cc1nnc(C(NC(=O)CCl)c2ccccc2)n1C (stereo not given) 0.37
O=C(CCl)NC1CCOc2ccccc21 (stereo not given) -0.296
COCC[C@@H](NC(=O)CCl)c1ccccc1 0.222
CC(NC(=O)CCl)c1cccc(Cl)c1 (stereo not given) -0.0887
O=C(CCl)Nc1nc(-c2cccs2)cs1 0.0647
COc1ccc(Cl)cc1NC(=O)CCl -0.0284
CCN(Cc1ccc(C#N)cc1F)C(=O)CCl -0.0333
Cl.O=C(CCl)N1CCCC(c2ncc[nH]2)C1 (stereo not given) 0.0747
CS(=O)(=O)c1ccc(CNC(=O)CCl)cc1 0.0587
CC(NC(=O)CCl)c1cc2n(n1)CCCC2.Cl (stereo not given) -0.394
Cl.O=C(CCl)NC1(c2ncccn2)CCC1 0.0888
Cl.O=C(CCl)N1CCn2cncc2C1 -0.298
N#Cc1ccc(CNC(=O)CCl)cc1 0.228
O=C(CCl)NCc1ccc(N2CCOCC2)c(F)c1 -0.0355
O=C(CCl)Nc1cc(Cl)ccc1C(=O)O 0.0271
CS(=O)(=O)c1ccc(NC(=O)CCl)cc1 0.0438
CCN(C(=O)CCl)C1CCCCC1 0.0876
CN(C)C(=O)c1ccc(CNC(=O)CCl)cc1 0.0838
Cc1ccc(CN(CCO)C(=O)CCl)cc1 -0.141
Cl.O=C(CN1CCN(C(=O)CCl)CC1)Nc1ccc(F)cc1 0.0025
Cc1ccccc1OCC(=O)N1CCN(C(=O)CCl)CC1 0.104
O=C(CCl)N1CCCC2CCCCC21 (stereo not given) -0.175
